Results filed as inconclusive are left out. Active and inactive are the calls of the source.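 How the source made its calls, unless noted: active means viability at or below 10% of carrier control in both of two separate runs; inconclusive means viability at or below 10% in only one of the two runs; inactive means the rest.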

The nature of test [1]: Her2 expression decrease, cell viability multiplex – SKBR3 breast tumor cells, AlphaScreen, ATP viability, primary screen (AID 461;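 active means Her2 level under about 52% in both replicate screens, with viability over 70% of control, limit read from the data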;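 on Her2 level: lower value means less Her2 protein in the cells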;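 on viability: percent of carrier control wells set as 100% viability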). Particulars: SKBR3 Her2 protein level, 18-24 h, measured here: SKBR3 viability, ATP luminescence, at 10 µM.
Test [2] addresses Receptor tyrosine-protein kinase erbB-2 (Homo sapiens) (UniProt P04626). Described as above. Conditions: 18-24 h, at 10 µM, stronger effect = lower value.
Test [3] is described as follows: reduced viability of SK-BR-3 breast cancer cells – cell-based, 24 h, human, pilot screen (AID 572).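 Further: compound exposure lasted between 18 and 24 h rather than exactly 24 h; 100% = carrier-treated control wells.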 Particulars: SK-BR-3 viability, CellTiter-Glo luminescence, at 10 µM, stronger effect = lower value.
The nature of test [4]: HUVEC growth inhibition – cell-based, human, primary screen (AID 575;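 active means viability at or below 30% in both replicate assays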;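 further: 100% = median of untreated cell wells with 0.1% DMSO on each plate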). Particulars: HUVEC proliferation, CellTiter-Glo luminescence, 72 h; at 10 µM; stronger effect = lower value.
A short description of test [5]: H69AR cell proliferation blockers – human, duplicate replicates, primary screen (AID 580;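 active means viability at or under a set limit in both replicates, limit being median viability minus 3 SD, cut at about 48% in these data, passing the limit was not always enough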;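 further: 100% = mean luminescence of untreated wells and 0% = no signal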). Particulars: H69AR lung tumor cells viability, ATP luminescence, 72 h; at 10 µM; stronger effect = lower value.
Test [6] can be described thus: MRP1 drug-resistance reversers in H69AR cells – cell-based, doxorubicin co-treatment, pilot screen (AID 601;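 active means viability loss from added drug above about 55%, and viability with drug at most 40%, in both replicates, limit read from the data, passing the limit was not always enough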). Particulars: CellTiter-Glo, 72 h, at 10 µM; for differential viability (reversal): stronger effect = higher value.
A short description of test [7]: yeast transport mutant growth inhibition pilot in 384-well plates, post-Golgi transport modulator project (AID 636; in the data active means inhibition above about 31%). Conditions: absorbance 615 nm, about 18 h, stronger effect = higher value.
Test [8] is described as follows: growth suppression of yeast trafficking mutant, preliminary HTS, modulators of trafficking downstream of Golgi apparatus project, 1536-format plate, OD 615 nm (AID 637; in the data active means inhibition above about 30%). Conditions: yeast transport mutant growth, absorbance 615 nm, 18 h; stronger effect = higher value.
Test [9] is described as follows: S. cerevisiae growth inhibition in permissive medium (OD615), pilot counter-assay for S. cerevisiae lifespan shortening project, permissive growth control (AID 705;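 active means growth inhibition above 25% in both replicates, a cutoff set 3 SD above the mean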). Particulars: OD615, 24 h, at 10 µM, stronger effect = higher value.
Test [10] in a line: S. cerevisiae growth inhibition in restrictive medium, OD615, pilot screen, restrictive growth control, yeast lifespan reduction project (AID 706;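 active means growth inhibition above a set limit, 3 SD over mean compound inhibition, in both replicates, cut at about 43% in these data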;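 further: modified DeaD lifespan yeast strain shifted to restrictive glucose medium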). Conditions: OD615, 48 h, at 10 µM, stronger effect = higher value.
Test [11] in a line: doxorubicin toxicity protection in MRP-1 cells – H69AR cells, CellTiter-Glo, duplicate, MRP-1 activator project, pilot screen (AID 807;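 active means viability increase at or above a cutoff of the median across tested compounds plus 3 SD, cut at about 8.5% in these data, passing the limit was not always enough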;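 further: compound pretreatment 18-22 h then 72 h combined with doxorubicin; 0% = doxorubicin alone and 100% = vehicle without doxorubicin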). Conditions: H69AR viability with doxorubicin, CellTiter-Glo luminescence; at 10 µM; stronger effect = higher value.
A short description of test [12]: viability of HCT116 without oncogenic beta-catenin – human colon tumor cells, pilot screen (AID 823;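 active means cell viability at or below a set limit in both duplicate runs, the limit being the all-compound median minus 4 SD, cut at about 23% in these data, passing the limit was not always enough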;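 further: 0% = wells killed by 20 µM Hyamine and 100% = untreated DMSO cell wells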). Particulars: HCT116 beta-catenin knockout viability, CellTiter-Glo, 60 h; at 10 µM; stronger effect = lower value.
Test [13] can be described thus: viability of PTEN-null HCT116 cells – cell-based, HCT116 clonal line, CellTiter-Glo, pilot screen (AID 824;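 active means viability at or below 27.92% in each of two runs, the all-compound median minus 4 SD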;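 further: 0% = 20 µM Hyamine control and 100% = vehicle cell control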). Particulars: HCT116 PTEN-deleted viability, 60 h, at 10 µM, stronger effect = lower value.
Test [14] in a line: RAM pathway blockade in budding yeast – dse1pr::URA3 reporter, 5-FOA selection, pilot screen (AID 869;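 active means inhibition over a set limit, the all-compound mean plus 3 SD, in both replicate runs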;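 further: 0% = DMSO wells with no growth and 100% = 10 µM 1-NA-PP1 with full growth; RAM network block rescues cells from 5-FOA so hits raise OD615 growth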). Particulars: S. cerevisiae dse1pr::URA3 5-FOA growth, OD615, 2 d; at 10 µM; stronger effect = higher value; strain carries analog-sensitive mutant Cbk1 kinase.
A short description of test [15]: RAM signaling pathway blockade in yeast – S. cerevisiae, Pdr1DBD-CYC8 efflux-inhibited sensitized strain, primary screen (AID 1298;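 active means RAM network inhibition above 8.4% in each of two replicates, 3 SD over the compound average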;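 further: 0% = DMSO untreated cells without growth and 100% = 10 µM 1-NA-PP1 full growth; higher means more yeast growth rescued from 5-FOA killing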). Conditions: S. cerevisiae cbk1-as DSE1-URA3 strain, 5-FOA growth OD615, 2 d; at 50 µM; stronger effect = higher value.
Setting [16] is: H69AR cells + 2 uM doxorubicin, measured here: viability with 2 uM doxorubicin, stronger effect = lower value.
The mark [17] stands for this setting: H69AR cells, compound alone cytotoxicity.

Sequence of Receptor tyrosine-protein kinase erbB-2 (Homo sapiens) (P04626 whole entry, looked up): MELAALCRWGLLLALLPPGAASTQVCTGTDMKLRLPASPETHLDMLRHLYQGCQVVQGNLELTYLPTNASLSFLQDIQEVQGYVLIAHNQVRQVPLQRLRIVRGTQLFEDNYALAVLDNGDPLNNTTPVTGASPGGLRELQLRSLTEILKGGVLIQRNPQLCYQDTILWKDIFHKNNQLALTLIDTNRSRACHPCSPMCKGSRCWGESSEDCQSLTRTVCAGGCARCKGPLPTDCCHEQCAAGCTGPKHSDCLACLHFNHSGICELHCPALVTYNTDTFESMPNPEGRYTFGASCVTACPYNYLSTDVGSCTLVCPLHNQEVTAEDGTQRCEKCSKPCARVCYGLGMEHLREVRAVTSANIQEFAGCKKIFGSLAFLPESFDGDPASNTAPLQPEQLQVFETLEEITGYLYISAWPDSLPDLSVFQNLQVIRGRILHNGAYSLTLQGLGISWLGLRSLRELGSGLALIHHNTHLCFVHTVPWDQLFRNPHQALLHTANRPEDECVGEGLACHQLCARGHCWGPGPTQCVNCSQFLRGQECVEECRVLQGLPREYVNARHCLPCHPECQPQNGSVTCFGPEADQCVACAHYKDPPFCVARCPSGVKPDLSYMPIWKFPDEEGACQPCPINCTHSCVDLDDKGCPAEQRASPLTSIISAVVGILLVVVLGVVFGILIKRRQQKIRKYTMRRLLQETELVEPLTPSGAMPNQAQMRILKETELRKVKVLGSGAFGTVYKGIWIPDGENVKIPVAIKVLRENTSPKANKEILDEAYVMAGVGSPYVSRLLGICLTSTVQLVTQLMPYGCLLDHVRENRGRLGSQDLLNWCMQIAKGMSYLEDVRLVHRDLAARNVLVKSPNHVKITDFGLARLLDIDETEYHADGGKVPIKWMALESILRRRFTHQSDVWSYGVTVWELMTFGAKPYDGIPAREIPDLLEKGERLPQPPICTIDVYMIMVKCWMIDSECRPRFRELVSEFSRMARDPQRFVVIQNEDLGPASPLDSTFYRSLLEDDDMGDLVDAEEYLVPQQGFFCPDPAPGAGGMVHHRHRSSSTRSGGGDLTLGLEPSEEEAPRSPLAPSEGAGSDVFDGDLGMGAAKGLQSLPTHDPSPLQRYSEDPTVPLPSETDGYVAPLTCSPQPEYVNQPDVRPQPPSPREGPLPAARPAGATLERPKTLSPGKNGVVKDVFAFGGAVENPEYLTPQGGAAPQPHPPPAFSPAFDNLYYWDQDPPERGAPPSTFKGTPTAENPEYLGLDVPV

In the case of `Cc1nnc(SCC(=O)Nc2sc3c(c2C#N)CCCC3)[nH]c1=O`, the viability in test [1] is 95.5%; in [3], 95.5% (inactive); in test [4] it was 88.3% (inactive); in test [5] it was 102% (inactive); in [6] (setting [16]) it was 97.4%; in test [6] (setting [17]), 102%. The figures for the viability in test [12] and in [13] were 103% (inactive) and 101% (inactive), respectively. Moreover, in test [2], the Her2 level is 91.5% (inactive). Moreover, the differential viability (reversal) in test [6] (H69AR cells + 2 uM doxorubicin) is 4.41% (inactive). The inhibition in test [7] is -3.38% (inactive); in test [8], -4.83% (inactive); in test [14] it was 0.455% (inactive). For the same molecule, the growth inhibition was 1.05% (inactive) in test [9] and 10.9% (inactive) in test [10]. For the same molecule, the viability increase in [11] was -2.28% (inactive). Besides, the RAM network inhibition in test [15] was 3.34% (inactive).

Consider `COc1cc2c(cc1OC)-c1nnc(C)n1C1(CCCC1)C2`, for which the viability was 87% in test [1]; 87% (inactive) in test [3]; 114% (inactive) in test [4]; 99% (inactive) in [5]; 98.3% in test [6] (setting [16]); 99% in test [6] (setting [17]). In addition, the viability in test [12] was 100% (inactive); in test [13], 94% (inactive). Also, the Her2 level in test [2] was 105% (inactive). In addition, the differential viability (reversal) in test [6] (H69AR cells + 2 uM doxorubicin) is 0.73% (inactive). Also, the inhibition was 1.28% (inactive) in test [7], -1.17% (inactive) in [8] and 1.1% (inactive) in test [14]. Moreover, the growth inhibition was -10.2% (inactive) in [9] and -16% (inactive) in [10]. The viability increase in test [11] was -2.69% (inactive). In [15], the RAM network inhibition is 2.81% (inactive).

For the molecule `CCOc1ccc(Cn2nnc(C(=O)Nc3ccc(OC)cc3OC)c2N)cc1`, the viability was 96.5% in test [1]; 96.5% (inactive) in test [3]; 67.5% (inactive) in test [4]; 102% (inactive) in test [5]; 99.8% in test [6] (setting [16]); 102% in test [6] (setting [17]). Besides, the viability was 83.3% (inactive) in test [12] and 82.8% (inactive) in [13]. Further, the Her2 level in [2] was 102% (inactive). Moreover, in test [6] (H69AR cells + 2 uM doxorubicin), the differential viability (reversal) was 2.46% (inactive). The inhibition in [7] is -1.07% (inactive); in test [8] it was -5.9% (inactive); in test [14] it was 3.14% (inactive). Besides, the growth inhibition in test [9] was -10.3% (inactive); in test [10] it was -9.57% (inactive). The viability increase in test [11] was -4.36% (inactive). Moreover, in test [15], the RAM network inhibition was 4.87% (inactive).

Take `Cn1cccc1Cc1nnc(SCC(=O)NCC2CCCO2)n1-c1ccc(F)cc1` (stereo not drawn): the viability in test [1] was 97.5%; in test [3] it was 97.5% (inactive); in [4], 106% (inactive); in test [5], 91% (inactive); in test [6] (setting [16]), 90.9%; in test [6] (setting [17]) it was 91%. The viability in [12] is 108% (inactive); in test [13] it was 94.7% (inactive). Besides, in [2], the Her2 level is 90% (inactive). For the same molecule, the differential viability (reversal) in test [6] (H69AR cells + 2 uM doxorubicin) is 0.18% (inactive). In addition, the values for the inhibition in test [7], in [8] and in [14] were -4.93% (inactive), -2.33% (inactive) and 0.02% (inactive), respectively. The growth inhibition is -11.2% (inactive) in test [9] and -5.59% (inactive) in [10]. Moreover, in test [11], the viability increase was -1.1% (inactive). Besides, the RAM network inhibition in [15] is 6.15% (inactive).

In the case of `Cc1cc2nc(-c3ccco3)cc(C(F)(F)F)n2n1`, the viability in test [1] was 93.5%; in test [3], 93.5% (inactive); in test [4] it was 102% (inactive); in test [5], 93.3% (inactive); in [6] (setting [16]), 86.6%; in test [6] (setting [17]) it was 93.3%. For the same molecule, the viability in [12] and in [13] was 105% (inactive) in each case. The Her2 level in test [2] is 90% (inactive). In addition, in test [6] (H69AR cells + 2 uM doxorubicin), the differential viability (reversal) was 6.71% (inactive). Further, the inhibition in test [7] was 1.28% (inactive); in test [8], 8.17% (inactive); in test [14], 1.89% (inactive). Besides, the figures for the growth inhibition in test [9] and in test [10] were -17.4% (inactive) and -8.99% (inactive), respectively. Also, the viability increase in test [11] was 1.14% (inactive). For the same molecule, in [15], the RAM network inhibition was 2.83% (inactive).

Consider `CCCSC1=C(C#N)C(c2cc(OC)ccc2OC)CC(=O)N1` (stereo not drawn), for which the viability in test [1] was 93%; in test [3] it was 93% (inactive); in test [4] it was 98.3% (inactive); in [5], 89.1% (inactive); in [6] (setting [16]) it was 83.1%; in test [6] (setting [17]), 89.1%. Moreover, the figures for the viability in test [12] and in test [13] were 92.5% (inactive) and 92.9% (inactive), respectively. In test [2], the Her2 level was 92% (inactive). In addition, the differential viability (reversal) in test [6] (H69AR cells + 2 uM doxorubicin) is 5.96% (inactive). In addition, the inhibition in test [7] was -4.4% (inactive); in test [8], -0.33% (inactive); in test [14] it was 1.42% (inactive). Further, the growth inhibition in [9] is -0.855% (inactive); in test [10], -3.12% (inactive). Moreover, in test [11], the viability increase was -0.44% (inactive). For the same molecule, the RAM network inhibition in test [15] is 0.78% (inactive).

Regarding `CC(C)NC(=O)c1ccc2c(c1)nnn2C`, the viability in test [1] was 94%; in test [3], 94% (inactive); in test [4], 87.6% (inactive); in test [5] it was 99.4% (inactive); in test [6] (setting [16]) it was 98.8%; in [6] (setting [17]) it was 99.4%. Moreover, the viability was 106% (inactive) in [12] and 105% (inactive) in [13]. Further, in [2], the Her2 level is 84% (inactive). Besides, the differential viability (reversal) in test [6] (H69AR cells + 2 uM doxorubicin) is 0.56% (inactive). Further, the inhibition in test [7] is -4.05% (inactive); in [8], -4.92% (inactive); in [14], 2% (inactive). In addition, the growth inhibition in test [9] is -7.61% (inactive); in test [10] it was -12.3% (inactive). Moreover, the viability increase in test [11] was 0.39% (inactive). The RAM network inhibition in test [15] is 1.32% (inactive).

On to `C=CCOc1ccc(/C(CC)=N/O)c(OC)c1`, for which the viability was 93.5% in [1]; 93.5% (inactive) in [3]; 70.4% (inactive) in [4]; 101% (inactive) in test [5]; 90.9% in test [6] (setting [16]); 101% in test [6] (setting [17]). For the same molecule, the viability is 96.7% (inactive) in test [12] and 105% (inactive) in [13]. The Her2 level in test [2] is 104% (inactive). In [6] (H69AR cells + 2 uM doxorubicin), the differential viability (reversal) was 10.5% (inactive). Besides, the inhibition in test [7] was -1.82% (inactive); in test [8], 0.5% (inactive); in [14], 0.56% (inactive). Further, the growth inhibition in test [9] is -19.1% (inactive); in test [10], -11.4% (inactive). Besides, the viability increase in test [11] was -0.09% (inactive). Further, the RAM network inhibition in test [15] is -0.68% (inactive).

In the case of `COc1ccccc1C(=O)OCn1nnc2ccccc2c1=O`, the viability in [1] is 96.5%; in [3], 96.5% (inactive); in [4], 78.8% (inactive); in [5] it was 99.5% (inactive); in test [6] (setting [16]), 115%; in [6] (setting [17]) it was 99.5%. The values for the viability in [12] and in test [13] were 95% (inactive) and 91.2% (inactive), respectively. In test [2], the Her2 level was 98% (inactive). For the same molecule, in test [6] (H69AR cells + 2 uM doxorubicin), the differential viability (reversal) was -15.4% (inactive). Further, the results for the inhibition in test [7], in test [8] and in test [14] were -4.27% (inactive), 1.17% (inactive) and 0.655% (inactive), respectively. The growth inhibition in test [9] is -11.2% (inactive); in [10] it was -10.4% (inactive). The viability increase in [11] was -0.53% (inactive). In addition, the RAM network inhibition in test [15] was 0.92% (inactive).
